The values that follow come from PubChem BioAssay (NCI).

Test systems include NCI-H23 lung; NCI-H226 lung; NCI-H322M lung; HOP-62 NSCLC; NCI-H460 lung; HOP-92 NSCLC; NCI-H522 lung; A549/ATCC NSCLC; 786-0 renal; COLO 205 colon; DU-145 prostate; K-562 leukemia; MALME-3M melanoma; MDA-MB-231 breast; RXF 393 renal; SF-268 CNS; SF-295 CNS; SF-539 CNS; UACC-257 melanoma; M14 melanoma.
Holding throughout (assay): NCI-60 one-dose screen, 48 h (100 = growth as untreated, 0 = no growth, -100 = all killed)
Holding throughout (conditions): 10 µM unless noted

Where “and” joins values, the source holds several entries; their conditions need not be identical. Equal entries are not always repeated. This is part of a sample that, as a whole, favours compounds with a hit. Of some 83,000 tested, about 20% had one in any assay.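 Treatment: one concentration, 48 hours, 96-well format. Scoring: percent growth, with anything below 10 considered active.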 Unmarked numbers belong to inactive results. Calls of active or inactive are those of the source.

Regarding `Clc1ccc(-c2nc3c4c(-c5ccccc5)c(-c5ccccc5)n(Cc5ccccc5)c4ncn3n2)cc1`, the growth in the experiment with NCI-H23 lung was 2.75% (active); in the experiment with NCI-H226 lung, -3.39% (active); in the experiment with NCI-H322M lung it was 21%; in the experiment on HOP-62 NSCLC it was 19.8%; in the experiment with NCI-H460 lung, 3.08% (active); in the experiment on HOP-92 NSCLC, -23.1% (active). The growth in the experiment on NCI-H522 lung is -28.5% (active); in the experiment with A549/ATCC NSCLC, 14.1%; in the experiment with 786-0 renal it was 5.51% (active); with COLO 205 colon it was -59.2% (active); in the experiment with DU-145 prostate, 22.7%; with K-562 leukemia, 4.9% (active). Moreover, the growth was 4.59% (active) in the experiment on MALME-3M melanoma; 0.484% (active) in the experiment on MDA-MB-231 breast; -11.3% (active) with RXF 393 renal; 20.4% in the experiment with SF-268 CNS; -14.1% (active) in the experiment on SF-295 CNS; 7.91% (active) in the experiment with SF-539 CNS. For the same compound, the growth in the experiment on UACC-257 melanoma was 3.18% (active); in the experiment on M14 melanoma it was 15.4%.
Take `COC(=O)c1c(C(=O)OC)c2ccc3c4ccccc4ccc3n2c1C(=O)C(C)Br` (stereo not given): the growth in the experiment with NCI-H23 lung is 33.4%; in the experiment with NCI-H226 lung, 61.7%; in the experiment on NCI-H322M lung it was 83.4%; in the experiment on HOP-62 NSCLC, 67.1%; in the experiment on NCI-H460 lung it was 17.2%; in the experiment on HOP-92 NSCLC, 53.5%. Further, the growth is -55.9% (active) with NCI-H522 lung; 50.5% with A549/ATCC NSCLC; 41.9% in the experiment with 786-0 renal; 43.2% in the experiment on COLO 205 colon; 71.7% in the experiment with DU-145 prostate; 4.34% (active) in the experiment with K-562 leukemia. The growth in the experiment with MALME-3M melanoma is 37.9%; with MDA-MB-231 breast, 33.1%; with RXF 393 renal, 32.8%; in the experiment with SF-268 CNS it was 69.3%; in the experiment on SF-295 CNS it was 78%; in the experiment with SF-539 CNS it was 17.2%. In addition, the growth with UACC-257 melanoma is 57%; with M14 melanoma, 46.5%.
Turning to `CC(C)(C)c1ccc(OCc2nc3ccccc3n2-c2cccc(N)c2)cc1`, the growth was 50.1% and 100% in the experiment with NCI-H23 lung; 61.1% and 103% in the experiment on NCI-H226 lung; 94.8% and 104% with NCI-H322M lung; 88.6% and 102% in the experiment on HOP-62 NSCLC; 78.2% and 109% in the experiment with NCI-H460 lung; 41.6% and 106% with HOP-92 NSCLC. Moreover, the growth in the experiment on NCI-H522 lung is 74.5% and 103%; with A549/ATCC NSCLC, 66.6% and 107%; in the experiment with 786-0 renal, 80.9% and 102%; in the experiment on COLO 205 colon, 77.6% and 114%; with DU-145 prostate, 80.8% and 124%; in the experiment on K-562 leukemia it was 33.3% and 101%. In addition, the growth in the experiment with MALME-3M melanoma was 48.7% and 101%; in the experiment with MDA-MB-231 breast, 53.4% and 106%; in the experiment with RXF 393 renal it was 75.3% and 90.7%; in the experiment on SF-268 CNS, 74.4% and 112%; with SF-295 CNS, 57.7% and 100%; with SF-539 CNS, 66.7% and 100%. Besides, the growth in the experiment with UACC-257 melanoma is 73.8% and 111%; in the experiment with M14 melanoma, 99.8% and 103%.
Take `COC(=O)c1cc(C(C)=O)n2c3ccccc3c3ccccc3c12`: the growth in the experiment with NCI-H23 lung was 78.1%; in the experiment on NCI-H226 lung, 61.3%; in the experiment on NCI-H322M lung, 104%; in the experiment on HOP-62 NSCLC, 57.9%; in the experiment with NCI-H460 lung, 110%; in the experiment on HOP-92 NSCLC, 28.1%. The growth with NCI-H522 lung is 86.4%; in the experiment with A549/ATCC NSCLC, 96.9%; in the experiment on 786-0 renal, 36.6%; in the experiment with COLO 205 colon, 108%; in the experiment with DU-145 prostate, 67%; in the experiment with K-562 leukemia it was 85.9%. Besides, the growth in the experiment with MALME-3M melanoma is 84.6%; with MDA-MB-231 breast, 33.2%; in the experiment on RXF 393 renal, 11.8%; with SF-268 CNS, 59.5%; in the experiment on SF-295 CNS it was 56%; in the experiment with SF-539 CNS it was 28.5%. In addition, the growth in the experiment on UACC-257 melanoma was 118%; in the experiment on M14 melanoma, 72.1%.
On to `CC[C@@]12CC(C(=O)OC)=C3Nc4cc5c(cc4[C@@]34CCN(C[C@H]3O[C@H]31)[C@@H]24)[C@@H]1[C@H](O5)[C@@H](O)[C@@]2(CC)CC(C(=O)OC)=C3Nc4cc(O)ccc4[C@@]34CCN1[C@@H]24`, for which the growth in the experiment on NCI-H23 lung is -53.9% (active); in the experiment with NCI-H226 lung it was -50.9% (active); in the experiment on NCI-H322M lung, -43% (active); in the experiment on HOP-62 NSCLC, -54.4% (active); in the experiment on NCI-H460 lung it was -26.6% (active); in the experiment on HOP-92 NSCLC, -27.3% (active). For the same compound, the growth is -44.9% (active) with NCI-H522 lung; 4.31% (active) in the experiment with A549/ATCC NSCLC; -89.3% (active) in the experiment on 786-0 renal; -61.5% (active) in the experiment on COLO 205 colon; 7.47% (active) with DU-145 prostate; -8.19% (active) in the experiment with K-562 leukemia. Further, the growth in the experiment with MALME-3M melanoma is -39.6% (active); in the experiment on MDA-MB-231 breast it was -70.4% (active); in the experiment on RXF 393 renal, -98.4% (active); with SF-268 CNS it was 10.3%; in the experiment on SF-295 CNS, -63% (active); with SF-539 CNS, -53.1% (active). The growth with UACC-257 melanoma is -23.5% (active); in the experiment on M14 melanoma, -61.4% (active).
In the case of `COc1ccccc1/C=C/c1cccc(NC(=S)NCCCCN(C)C)c1`, the growth in the experiment with NCI-H23 lung is -97.5% (active); with NCI-H226 lung, -71.5% (active); in the experiment on NCI-H322M lung it was -87.4% (active); in the experiment on HOP-62 NSCLC, -51.1% (active); in the experiment on NCI-H460 lung, -74.2% (active); in the experiment on HOP-92 NSCLC, -60.9% (active). The growth is -66% (active) with NCI-H522 lung; -51.7% (active) with A549/ATCC NSCLC; -55.3% (active) in the experiment with 786-0 renal; -68.2% (active) in the experiment with COLO 205 colon; -69% (active) with DU-145 prostate; 1.56% (active) in the experiment on K-562 leukemia. The growth was -90.6% (active) in the experiment on MALME-3M melanoma; -89.8% (active) with MDA-MB-231 breast; -94.2% (active) in the experiment on RXF 393 renal; 6.05% (active) with SF-268 CNS; -100% (active) with SF-295 CNS; -93% (active) with SF-539 CNS. The figures for the growth with UACC-257 melanoma and with M14 melanoma were -82.6% (active) and -74% (active), respectively.
On to `CCCCCCCOc1ccc(S(=O)(=O)Nc2ccc(C)c(F)c2C(=O)O)cc1`, for which the growth with NCI-H23 lung is 93.2%; in the experiment on NCI-H226 lung, 88%; with NCI-H322M lung, 100%; with HOP-62 NSCLC, 98%; in the experiment on NCI-H460 lung, 102%; in the experiment with HOP-92 NSCLC, 8.57% (active). The growth was 84.3% with NCI-H522 lung; 103% in the experiment on A549/ATCC NSCLC; 95% in the experiment on 786-0 renal; 122% in the experiment on COLO 205 colon; 104% in the experiment with DU-145 prostate; 88.4% in the experiment with K-562 leukemia. Further, the growth with MALME-3M melanoma is 91.3%; with MDA-MB-231 breast it was 96%; in the experiment on RXF 393 renal, 114%; in the experiment with SF-268 CNS it was 101%; in the experiment with SF-295 CNS, 89.3%; with SF-539 CNS, 102%. The growth is 102% with UACC-257 melanoma and 96.4% with M14 melanoma.
